# Source: article PMC7819943, “Rice protein-binding microarrays: a tool to detect cis-acting elements near promoter regions in rice”
# The full ranking holds about 68,000 sequences; the median of “fluorescence intensity (a.u.)” is about 9,100, and the highest 2% start at about 16,000. The full list was thinned out, with the highest values kept by preference.
# Molecular target: OsWRKY34 (Oryza sativa, UniProt Q0JBA9 1-250)
# Experiment: protein-binding microarray (RPBM); PBS, 2% BSA, 51.3 ng/ul salmon testes DNA, 50 uM zinc acetate, 200 nM TF, 25 C, 1 h; high values mean tight binding
# Settings: protein: recombinant; tags: N-terminal polyhistidine and DsRed monomer fusion (pET32a); label: CyDye5-dUTP incorporated in the synthesized complementary strand; 3' TTTTT single-stranded linker to array surface; dsDNA, one strand shown
# Method in brief: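 Binding signal here means per-feature fluorescence intensity in arbitrary units. The values were read on an Axon 4000B scanner after a custom Agilent array, double-stranded by primer extension with Cy5-dUTP, was incubated with 200 nM protein at 25 °C for 1 h in PBS with 2% BSA, salmon testes DNA and 50 µM zinc acetate, then washed. The proteins were transcription factors with an N-terminal polyhistidine tag and DsRed, expressed in E. coli BL21-CodonPlus and purified on Ni–NTA.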
# Chain of OsWRKY34 (Q0JBA9 entry or part of it): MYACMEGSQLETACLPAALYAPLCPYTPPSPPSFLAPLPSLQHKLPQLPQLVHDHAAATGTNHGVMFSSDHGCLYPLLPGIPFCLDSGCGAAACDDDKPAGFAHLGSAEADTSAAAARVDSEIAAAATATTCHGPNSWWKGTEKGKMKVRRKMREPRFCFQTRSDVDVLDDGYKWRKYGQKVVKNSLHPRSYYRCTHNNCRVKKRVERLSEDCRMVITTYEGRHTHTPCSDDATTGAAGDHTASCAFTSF
row,Sequence,binding signal
1,GGAGCGATGACGTTCTATACCTTCGGCCTTCGTTTGACCGCGGAGTCACCTAGTGCAG,10600 fluorescence intensity (a.u.)
2,CTCGGGAGAGGGGAGGCGTAGATTCTTCTGTTGCTTCAGTCGGAGTCACCTAGTGCAG,10300 fluorescence intensity (a.u.)
3,CGCCTCGCGGCAGGCAGCCGAGCTGTCTCCAACCGTGCCGCGGAGTCACCTAGTGCAG,37300 fluorescence intensity (a.u.)
4,CGTTCCTTGGTATTCTCCCTCGTGGTGTAAATGTACGTATCGGAGTCACCTAGTGCAG,9740 fluorescence intensity (a.u.)
5,ATACAACTTCGTCTGGCGCCCTCAATCGATCTCGCTCTATCGGAGTCACCTAGTGCAG,9870 fluorescence intensity (a.u.)
6,TGCCTCTGTTACCACACTCTCACCTTGCTTAATAAATGCTCGGAGTCACCTAGTGCAG,9800 fluorescence intensity (a.u.)
7,CCTTTCACCCGCCCAAACTCATCCATCCATCGATCGCCCTCGGAGTCACCTAGTGCAG,8560 fluorescence intensity (a.u.)
8,CATCCATCGTATCCACCGCCGTCGCCTTCCATCCTCCCCGCGGAGTCACCTAGTGCAG,8040 fluorescence intensity (a.u.)
9,GTCAGGTGGCGGCGGCGGCGGTGGTGGCGGTGGAGGTGGACGGAGTCACCTAGTGCAG,14400 fluorescence intensity (a.u.)
10,ATCGCTGGCTTATCATACTCTATTATACCTGCTCTAAGGACGGAGTCACCTAGTGCAG,10000 fluorescence intensity (a.u.)
11,GTTGACGGGGTTTGTGAGGTGTGGCGGTGACTTGGAAAGACGGAGTCACCTAGTGCAG,10100 fluorescence intensity (a.u.)
12,ACTATTACTACCTCAGTTTTGAAATGTATGACGTTGACTTCGGAGTCACCTAGTGCAG,11000 fluorescence intensity (a.u.)
13,GCTTAATTACATGGGAGAGGCTTTGTTTCTTGTTTATTTTCGGAGTCACCTAGTGCAG,8760 fluorescence intensity (a.u.)
14,CAGTTCTTCGTTCTTGTCTTTACTCTCATGATTTTCTCTTCGGAGTCACCTAGTGCAG,10900 fluorescence intensity (a.u.)
15,TAGAGGGATGGGCTATTAAGTGTTTTATTTGGTTGGGAGACGGAGTCACCTAGTGCAG,15200 fluorescence intensity (a.u.)
16,CTGCCGCTCTGGTTCTCCAACTCTGCATACATATACCTCTCGGAGTCACCTAGTGCAG,12000 fluorescence intensity (a.u.)
17,GGTGGTGGTGGTGGTGGATCGGGTGGCTTTGGCTGAGATGCGGAGTCACCTAGTGCAG,18100 fluorescence intensity (a.u.)
18,CTGACATGCGTCGCCATTGACTTTCGCCGCCGCCGCCGCGCGGAGTCACCTAGTGCAG,9140 fluorescence intensity (a.u.)
19,CCGTTGACATTTTATCTAACGTTTGACCATTCGTCTTATTCGGAGTCACCTAGTGCAG,15900 fluorescence intensity (a.u.)
20,CTGAGAATTTAGGACCTGATCACTTTTATGACATTTTCAACGGAGTCACCTAGTGCAG,8610 fluorescence intensity (a.u.)
21,GACTACTGAATGTGCTATTCTTGGCCTTTTCTATAGATAACGGAGTCACCTAGTGCAG,9960 fluorescence intensity (a.u.)
22,TTGTTGCAGCCTCGCAGTAAGATTCCTTGTTTTTCTTAGCCGGAGTCACCTAGTGCAG,8620 fluorescence intensity (a.u.)
23,CATTTTTCTAATTACAAAGTCCATTTCTTTTTATGTTTTCCGGAGTCACCTAGTGCAG,8830 fluorescence intensity (a.u.)

row,Sequence,binding signal
1,TTCGGAGGCGGAGGCGGTGGTGGGCTTGGTGGAGGTGGCGCGGAGTCACCTAGTGCAG,9860 fluorescence intensity (a.u.)
2,TCTTACTCTCTCCATCCCAAAATGTTTGACGCCGTTGACTCGGAGTCACCTAGTGCAG,13400 fluorescence intensity (a.u.)
3,TAATAAGTGAGACCAAATATTGATTGTGTAGTATATATTTCGGAGTCACCTAGTGCAG,8670 fluorescence intensity (a.u.)
4,GCTGTGTGTACATATTACTAGTACTACTTAATACGTGCTTCGGAGTCACCTAGTGCAG,11200 fluorescence intensity (a.u.)
5,GGGGATTTGGGGAGACTTTTGGAGGGGAGGAGAGAGGGCGCGGAGTCACCTAGTGCAG,19700 fluorescence intensity (a.u.)
6,ACTGTCTCGTATTCTATTCCTCATTCCTTCTCTTTTTTTCCGGAGTCACCTAGTGCAG,19600 fluorescence intensity (a.u.)
7,GGATTGGTTTTGAGATTGTTCTGTCAGATGGGGATTGTTTCGGAGTCACCTAGTGCAG,12700 fluorescence intensity (a.u.)
8,AAATTAAATTTAAAAATTTAAATTTTGACTTTTTCTTGACCGGAGTCACCTAGTGCAG,8250 fluorescence intensity (a.u.)
9,CCCTTTACTTGATTTTCTGCTGGTTGGTTTATCTTTTATTCGGAGTCACCTAGTGCAG,19600 fluorescence intensity (a.u.)
10,TACTTGGTGCAGTGTTGAGCCTTGTTTTACAATAAATTTTCGGAGTCACCTAGTGCAG,8100 fluorescence intensity (a.u.)
11,TTCGTATTTGTTTCCGTATCCGGATTATTCATATTCGTTTCGGAGTCACCTAGTGCAG,8050 fluorescence intensity (a.u.)
12,TAGTGGGGAGGCGGTGGTGCTGCGGGGAGGGAGGGAGCACCGGAGTCACCTAGTGCAG,12800 fluorescence intensity (a.u.)
13,TTCTTCGGTGGTGGTGGTGGTGGGATGGAAGAGGAGGAAGCGGAGTCACCTAGTGCAG,25800 fluorescence intensity (a.u.)
14,ATCGGTGTTGACCTCCATATGCTGATCAGGCCCCATTTCCCGGAGTCACCTAGTGCAG,8140 fluorescence intensity (a.u.)
15,TTCCTCCATCCATTTTGTCAACTCCTCTCCGCTTTTCATCCGGAGTCACCTAGTGCAG,9640 fluorescence intensity (a.u.)
16,TGTTGACTTTTTAGTACATATTTAACCATTTGTCTTATTACGGAGTCACCTAGTGCAG,14900 fluorescence intensity (a.u.)
17,ACCATCTTTTAAATCAGACCTCTCACCAATTTTGATATTTCGGAGTCACCTAGTGCAG,8230 fluorescence intensity (a.u.)
18,GTGTGTGTTTTTGCAAAAGTTTTCTATAGAAAAGTTACATCGGAGTCACCTAGTGCAG,8210 fluorescence intensity (a.u.)
19,GACACATGAACTTTCAATTTTTCTATCACATCGTTCTAATCGGAGTCACCTAGTGCAG,8150 fluorescence intensity (a.u.)
20,CTATTCTTGTGTTTTTTTCTATGTTTAATCCTATGTTTTACGGAGTCACCTAGTGCAG,16600 fluorescence intensity (a.u.)
21,CATGTGTTTGATTTCCTGTTTATATTTTGTTCAGAGTTTCCGGAGTCACCTAGTGCAG,11700 fluorescence intensity (a.u.)
22,AGGAGGGCGGAGGAGGTGGTGGTGGTGGTGGTGGAGAGAGCGGAGTCACCTAGTGCAG,25700 fluorescence intensity (a.u.)
